Assay results: PubChem BioAssay (NCI)
The panel holds about 79,000 compounds, 15% with a hit somewhere; the sample as a whole holds those more often. Unmarked numbers belong to inactive results. Calls of active or inactive are those of the source. No stated cut-off is given here; in the data, active means growth inhibition above about 70%; inactive means the rest.

Key:
[1] = NCI Yeast Anticancer Drug Screen. Data for the rad50 strain (AID 155);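 further: 0% = growth of vehicle-only cultures of the same strain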; conditions: S. cerevisiae rad50 strain growth inhibition; at 50.0 µM; hits give high values
How it was run: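 DNA repair mutant yeast, compound exposure, growth read-out; inhibition is taken relative to vehicle.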

[2] = NCI Yeast Anticancer Drug Screen. Data for the mec2-1 strain (AID 157); conditions: S. cerevisiae mec2-1 strain, at 50.0 µM, hits give high values
How it was run: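 Readout is yeast growth inhibition, normalised to vehicle-treated controls, in the mec2-1 strain exposed to compound.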

[3] = NCI Yeast Anticancer Drug Screen. Data for the sgs1 mgt1 strain (AID 161);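 further: 0% = growth of cultures given vehicle only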; conditions: S. cerevisiae sgs1 mgt1 strain, at 50.0 µM, hits give high values
How it was run: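 Yeast cells carrying a defined DNA-repair defect were exposed to test compounds. Growth inhibition was measured relative to vehicle-treated controls.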

[4] = NCI Yeast Anticancer Drug Screen. Data for the cln2 rad14 strain (AID 165);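 further: 0% = growth equal to vehicle treated cultures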; conditions: S. cerevisiae cln2 rad14 strain, at 50.0 µM, hits give high values
How it was run: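 Relative to vehicle controls, growth inhibition of compound-treated cln2 rad14 yeast was recorded.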

[5] = NCI Yeast Anticancer Drug Screen. Data for the bub3 strain (AID 167); conditions: S. cerevisiae bub3 mutant strain, at 50.0 µM, hits give high values
How it was run: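 In this screen, a yeast mutant lacking normal mitotic checkpoint function is challenged with compound. Relative growth versus vehicle gives the inhibition value.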

[6] = NCI Yeast Anticancer Drug Screen. Data for the mlh1 rad18 strain (AID 175); conditions: S. cerevisiae mlh1 rad18 strain growth inhibition; at 50.0 µM; hits give high values
How it was run: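 Test agents were incubated with a yeast strain of defined genotype (DNA damage repair defect). Inhibition of growth was derived by comparison with vehicle-exposed cultures.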

| SMILES | growth inhibition [1] | growth inhibition [2] | growth inhibition [3] | growth inhibition [4] | growth inhibition [5] | growth inhibition [6] |
| --- | --- | --- | --- | --- | --- | --- |
| C[C@]12CCC(=O)C(O)=C1CCC2=O | 2.6% | -7.35% | -5.3% | -14.9% | 3.8% | 4.5% |
| CN(C(=O)C1C2c3ccccc3C(c3ccccc32)C1C(=O)N(C)c1ccccc1)c1ccccc1 (centres undefined) | 29.4% | 1.3% | 22.4% | -39% | 1.1% | 21.9% |
| CC(C)(C(=Nc1ccc([N+](=O)[O-])cc1)N1CCOCC1)c1ccccc1 | 9% | 6.7% | 5.05% | 34.6% | 32.1% | 22.6% |
| CCCCCCCC(=O)NN(Cn1c(=S)sc2ccccc21)Cn1c(=S)sc2ccccc21 | 32% | 9.25% | 26.7% | 21.7% | -2.7% | 6.65% |
| Cc1cc2c(cc1C)C(O)CCC(=O)N2 (centres undefined) | 5.55% | 3.7% | 11.7% | 6.85% | 16% | -0.05% |
| C/C(CC(N)=O)=C1\C(=O)NN(c2ccccc2)C1=O | 23.1% | 26.4% | 48.2% | 7.3% | 40% | 36.4% |
| CCc1ccccc1NC(=O)CC1NC(=O)CS1 (centres undefined) | -8.95% | -9.3% | 4.4% | 9.9% | -30.4% | -21.4% |
| CNc1nc(=S)nc(-c2ccccc2)s1 | 11.7% | 13.3% | 11.3% | -8.45% | 11.8% | -9.6% |
| C(=N\c1nnc2ccccn12)/c1ccccc1 | 0.2% | -6.8% | -21.7% | -9.6% | -13.7% | -28.3% |
| Cc1ccc(CO)cc1C | 4.75% | -8.5% | -2.2% | -6.55% | -1.35% | -0.15% |
| COc1ccc(CC2=NCCc3cc(OCc4ccccc4)c(OC)cc32)cc1OCc1ccccc1 | 66.8% | 55% | 52.5% | 30.6% | 78.5% (active) | 93.8% (active) |
| c1cc(C[S+]2CCCC2)ccc1C[S+]1CCCC1 | -17.9% | -30.9% | -32% | -21.1% | -12.4% | -22.3% |
| O=C(CCCn1ccnc1[N+](=O)[O-])NCCn1cncc1[N+](=O)[O-] | 0.65% | -8.2% | 5.9% | 7.6% | 0.25% | -9.9% |
| Cc1ccc(N=C(Nc2ccc(C)cc2)C(c2ccccc2)c2ccccc2)cc1 | 12% | -1.85% | 5.9% | 7.65% | 6.5% | 30.6% |
| CCOC(=O)C(C)(Cc1ccco1)C(=O)OCC | -16.1% | -10.3% | -5.2% | -33.5% | 14.4% | -12.3% |
| CC(=O)Oc1cc2c(cc1OC(C)=O)C(=O)c1cc3c(cc1C2=O)OCO3 | -31.7% | -10.9% | -1.3% | -17.2% | -6.5% | -12% |
| C/C(=N\NC(N)=S)C(CN(CC(C)C)CC(C)C)C(=O)Nc1ccc(C)cc1C (centres undefined) | -18.7% | 6.4% | -7.15% | 16% | -1.15% | -2.75% |
| C[N+](C)(Cc1ccccc1)c1ccccc1 | -3.7% | -6% | -0.15% | -34.9% | 4.1% | -11.2% |
| CCCCCCCCCCCCC(CC)(C(=O)OCC)C(=O)OCC | -1.6% | -0.6% | 13% | -59.5% | 1.15% | -2% |
| COC(=O)C(=[N+]=[N-])C(=O)c1ccccc1[N+](=O)[O-] | 30.5% | 27.4% | 15.8% | 18.5% | 6.9% | 14.5% |

| SMILES | growth inhibition [1] | growth inhibition [2] | growth inhibition [3] | growth inhibition [4] | growth inhibition [5] | growth inhibition [6] |
| --- | --- | --- | --- | --- | --- | --- |
| O=[N+]([O-])c1ccc(S(=O)(=O)Nc2ccccc2-c2ccccc2)cc1 | 99% (active) | 99% (active) | 99.3% (active) | 98.2% (active) | 98.8% (active) | 98.7% (active) |
| Cc1cc(C)c(/C(O)=C/C(=S)N2CCOCC2)c(C)c1 | 33.5% | 14.1% | 43.1% | -33% | -15.3% | 32.6% |
| CN(c1ccccc1Cl)S(=O)(=O)c1ccccc1[N+](=O)[O-] | 5.15% | -30.1% | 31.2% | -18% | 38% | 2.95% |
| Cc1cc(O)c2c(c1)C[C@@H](O)C1=C2C(=O)c2c(O)ccc(OC3CC(O)C(OC4CC(OC5CCC(OC6CC(O)C(OC7CC(OC8CCC(O)C(C)O8)C(O)C(C)O7)C(C)O6)C(C)O5)C(O)C(C)O4)C(C)O3)c2C1=O (some centres undefined) | 88.5% (active) | 90.6% (active) | 90.1% (active) | 84.8% (active) | 86.6% (active) | 88.5% (active) |
| O=C(Cc1ccccc1CC(=O)Oc1ccccc1)Oc1ccccc1 | 9.1% | -3.9% | 10.8% | 5.2% | 18.9% | 5.75% |
| Cc1ccc(C(C)C)cc1OCCOCCCl | -2.25% | 12.8% | -4.85% | -148% | -1% | 10.8% |
| C1CSCCSCSCCS1 | 32.1% | 11.8% | 17.8% | 30.7% | 42.4% | 17.8% |
| COC(=O)Cc1nc2ccccc2[nH]c1=O | -1.15% | -3.25% | -10.3% | -29.2% | -16.8% | -5.7% |
| O=C(NNc1nc(N2CCOCC2)nc(N2CCOCC2)n1)c1ccccc1 | 16.6% | 5.15% | 10.9% | 15.3% | -5.05% | -4.3% |
| Cn1cnc([N+](=O)[O-])c1Sc1nc(N)nc2c1ncn2C1OC(CO)C(O)C1O (centres undefined) | -9.3% | 20.3% | 15.6% | 25.1% | 14.2% | -8.5% |
| OC1CCC(C2CCCCC2)CC1 (centres undefined) | -8.5% | -8.05% | -2.65% | 6.8% | -14.3% | -8.65% |
| CNC(C)C#N (centres undefined) | -17.7% | -11.6% | -11.9% | -19.6% | 0.75% | -11.6% |
| N[C@@H]1c2c(csc2Br)C(=O)[C@@H]1O | -5.25% | -6.55% | 13.3% | -6.8% | 0.8% | -14.6% |
| COc1ccc(C(C)=O)c(O)c1 | -10.4% | -15.2% | -10.2% | -3.7% | 3.2% | 5.2% |
| O=[N+]([O-])c1ccc(-c2cn(-c3ccc(Cl)cc3)cn2)cc1 | 2.75% | -4.15% | 7.5% | 3.35% | -1.85% | -5.7% |
| CC(C)CC(C)(O)C(N)=O (centres undefined) | -5.15% | -7.55% | -29% | -21.8% | 0.35% | -4.95% |
| CCOC(=O)C(c1ccsc1)C(C(=O)OCC)c1cccs1 (centres undefined) | 3.3% | 23.1% | -4.95% | -3.35% | 25.6% | 17% |
| Cn1c(=O)c2n[nH]nc2n(C)c1=O | 7.25% | -0.5% | -0.35% | -11.7% | -14.8% | 15.8% |
| O=C(O)COc1c2occc2cc2ccc(=O)oc12 | 7.9% | -12.4% | 22.7% | 1.55% | -3.1% | 6% |
